# A549 viability – counter-screen for Nrf2 inhibitors: cytotoxicity in A549 cells; A549 ARE-Fluc cells, CellTiter-Fluor viability, 18-24 h; Potency, µM (top dose mostly 46 µM), for inactives: at the highest dose activity change, negative = cytotoxicity, actives largely listed as inhibitors; 0.16% of 390,000 active; AID 504648; also: potency is read from the fitted curve at half-maximal effect; % is scaled to controls: 0 for no effect and ±100 for the full control effect
#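 A549 ARE_Fluc cells in 5% FBS OPTI-MEM were exposed to compounds in concentration-response for 18-24 h at 37 deg C. Viability was read by CellTiter-Fluor fluorescence (Ex 405/Em 525) after 30 min, before the luciferase read.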
# Nrf2 ARE act – activators of Nrf2 (ARE) signaling. AREc32 ARE-luciferase reporter (MCF7-derived line), luminescence, 24 h. Potency, µM (highest dose often 46.1 µM), without a hit: top-dose activation, actives largely listed as activators. 0.31% of 410,000 active. AID 624171; also: potency is read from the fitted curve at half-maximal effect; % of control where 0% means no effect; nearly all actives have a fitted effect of over 65% in size
#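 Each well held 1000 AREc32 cells, which were incubated with compound for 24 hr at 37 deg C after overnight attachment, and ARE reporter activity was quantified by firefly luciferase luminescence.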
# TCR act – activators of T cell receptors; Potency, µM (titrated, usually from 9.22 µM), without a hit: at the highest dose activation of IL-2 secretion, usual class: activators; primary human leukocytes, anti-CD3, IL-2 HTRF, 48 h; 330,000 tested, under 10 active; AID 504894; also: % of control where 0% means no effect
#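 48 hr co-incubation of compounds, a-CD3 beads and primary human leukocytes; IL-2 quantified homogeneously by HTRF with anti-IL-2 K and d2 conjugates.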
# CCT modulator – changes cytosolic chaperonin activity | purified chaperonin ATPase assay, HTRF ADP detection, 30 min | activity change, % (test concentration not listed), hits read low | 0.3% of 360,000 active | AID 651819; in the data active = activity change below about -30%; also: % is scaled to controls: 0 for no effect and ±100 for the full control effect
#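 We incubate TRiC, 40 or 20 nM final, with library compounds at 76 uM and 10 uM ATP for 30 min at 37 °C. ADP formed is detected with Transcreener HTRF reagents after 30 min at room temperature.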
# AT treatment – potential ataxia-telangiectasia treatments restoring KAP-1 phosphorylation; F2112 A-T fibroblasts, KAP-1 phosphorylation AlphaLISA; neocarzinostatin DNA damage 30 min before lysis; Potency, µM (top dose mostly 57.5 µM), inactives show top-dose activation, hits mostly activators; 0.19% of 320,000 active; AID 485349; also: potency is read from the fitted curve at half-maximal effect; % of control where 0% means no effect; nearly all actives have a fitted effect of over 45% in size
#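 ATM-like activity read as KAP-1 phosphorylation via AlphaLISA donor/acceptor antibody pairs after lysis and 6 hr at 25C. Cells were ATM-null patient fibroblasts (F2112, hTERT), dosed 60 min, then exposed to the DSB inducer NCS for 30 min.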
# Nrf2 inh – inhibitors of Nrf2 signaling; A549 ARE-Fluc reporter, luciferase luminescence, 18-24 h; 2.1% of 360,000 active; Potency, µM (highest dose often 46 µM), without a hit: top-dose activity change, negative = inhibition, hits mostly inhibitors; AID 504444; also: potency is read from the fitted curve at half-maximal effect; % is scaled to controls: 0 for no effect and ±100 for the full control effect; nearly all actives have a fitted effect of over 60% in size
#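 A549 ARE_Fluc cells (5000/well, 5% FBS OPTI-MEM) pre-incubated 2 h, then treated with compounds 18-24 h at 37C/5% CO2 in concentration-response. CellTiter-Fluor viability read first; BugLite luciferase luminescence after 15 min at room temperature gives Nrf2 activity.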
# An asterisk follows results filed as active; ? = inconclusive; . = not tested or not shown; [ ] = remark or other dose. A selection: hits, their analogues and other compounds. The true share with any hit is near 2.6%. Unless noted, calls follow the shape of the dose curve; as a rule, active = well fitted curve in the direction sought with a large enough effect; inconclusive = small, poorly fitted or top-dose-only effect, or another doubt; inactive = no such curve, though single readings can be large; an effect the other way counts as inactive or inconclusive.
SMILES,A549 viability,Nrf2 ARE act,TCR act,CCT modulator,AT treatment,Nrf2 inh
CCc1ccc(NC(=O)C2CCCN(S(=O)(=O)c3ccc4[nH]c(=O)ccc4c3)C2)cc1 (stereo not given),-14%,0%,-2%,-71*,-1%,?
COc1ccccc1N(C(=O)CCl)c1cn(C(C)=O)c2ccccc12,-1%,?,2%,1,35%,23µM*
C(/Oc1ccccc1)=C1\Nn2c(nnc2-c2cc(-c3ccccc3)n[nH]2)S1,2%,.,.,.,.,1%
COc1ccc(N(CC(=O)Nc2cc(C)ccc2OC)S(=O)(=O)c2c(C)noc2C)cc1,?,0%,2%,3,6%,8.2µM*
O=S(=O)(c1ccc2c(c1)OCCO2)N1CCN(S(=O)(=O)c2cc(F)c(Br)cc2F)CC1,2%,.,.,.,.,-1%
O=C(Cc1ccc(Cl)cc1Cl)Nc1ccncc1,3%,0%,3%,-2,5%,16µM*
Cc1ccc(NCC(=O)Nc2ccc(F)c(Cl)c2)cc1S(=O)(=O)N1CCOCC1,.,4%,.,-1,.,.
COc1ccc(N2CC3=C(C2=O)C(c2ccc(O)c(OC)c2)NC(=O)N3C)cc1 (stereo not given),2%,-1%,.,.,.,-2%
CCOc1ccccc1NC(=S)NCCc1ccc(F)cc1,14%,1%,-6%,0,-1%,-5%
O=C(NCc1ccncc1)c1cccc(S(=O)(=O)Nc2ccc(SC(F)F)cc2)c1,-21%,0%,-3%,-2,7%,15µM*
CC(C)c1ccc(-c2cc(C(=O)N3CCOCC3)c3cc(Br)ccc3n2)cc1,6%,2%,-20%,-2,4.5µM*,?
O=C1CC(C(=O)Nc2ccc(Br)cc2)S/C(=N\N=C\c2ccco2)N1 (stereo not given),-2%,6.3µM*,9%,-1,3%,-7%
Cc1ccc(-c2nc(CSCC(=O)N3CCN(c4ccccn4)CC3)c(C)o2)cc1,-19%,1%,0%,-2,-2%,16µM*
Oc1cccc(-c2nc3c4c(ncn3n2)-c2ccccc2CC42CCCC2)c1,?,-2%,.,-2,-1%,23µM*
COc1ccccc1N1C(=O)C(Cl)=C(Nc2ccccc2O)C1=O,1%,13µM*,-7%,-3,-2%,12%
Cc1cc(C)cc(C(=O)NCCn2cc(SCC(=O)N3CCOCC3)c3ccccc32)c1,11%,2%,-1%,-32*,1%,?
CC(C)(C)C(=O)NC(=S)NNC(=O)c1ccc(-c2ccccc2)cc1,?,-2%,0%,2,-6%,2.9µM*
O=C(Nc1ccn(Cc2ccccc2F)n1)c1ccc(COc2ccc(Br)cc2)cc1,?,-1%,-1%,-1,14%,6.5µM*
O=C(/C=C/c1ccccc1)NC(=S)NNC(=O)c1cccnc1,1%,3%,-3%,1,-2%,-1%
CCCc1cc(=O)oc2c3c(cc(OCC(=O)NCCN4CCOCC4)c12)OC(C)(C)CC3,-13%,4%,-1%,-1,-4%,?
CCOc1ccccc1NC(=O)c1cccc(N2C(=O)CCC2=O)c1,-1%,0%,-7%,-1,1%,13%
O=C(CSc1nnc2scc(-c3ccccc3)n12)Nc1nsc(-c2ccc(Cl)cc2)n1,-13%,0%,0%,-2,.,?
CCCCCCCCNC(=O)/C(C#N)=C/c1ccccc1[N+](=O)[O-],-5%,16%,0%[46.1 µM],1,25µM*,?
CN(C)CCCO[C@@H]1[C@H]2OC(C)(C)O[C@H]2O[C@@H]1[C@H](O)CO,-14%,-1%,3%,-88*,6%,-26%
CS(=O)(=O)c1cccc(-c2nnc(NC(=O)c3ccc(S(=O)(=O)N4CCCC4)cc3)o2)c1,-12%,0%,-1%,-4,1%,-15%
SMILES,A549 viability,Nrf2 ARE act,TCR act,CCT modulator,AT treatment,Nrf2 inh
Cc1ccc(S(=O)(=O)Nc2ccc(C(=O)N3CCN(c4ccccc4O)CC3)cc2)cc1[N+](=O)[O-],-26%,3%,-2%,1,1%,15µM*
O=[N+]([O-])c1ccc(N/N=C/c2c[nH]c3ccccc23)c(S(=O)(=O)Nc2ccc(Cl)cc2)c1,21µM*,0%,0%,-15,1%,15µM*
COc1ccc(-c2sc3ccccc3c2C#Cc2cncn2C)cc1,-3%,11%,12%,-1,32µM*,-8%
CCN(CC)c1ccc(/C=N/NC(=O)c2cccc(S(=O)(=O)N3CCOCC3)c2)cc1,-20%,4%,-2%[46.1 µM],-3,-8%,?
O=C(Nc1ccccc1Cl)NN1CCCCCC1,4%,2%,-11%,1,.,-1%
C[C@@H]1CN([C@@H](C)CO)S(=O)(=O)c2ccc(Br)cc2O[C@H]1CN(C)C(=O)C1CCOCC1,.,-2%,.,-2,.,.
CCC(Cc1ccccc1)NC(=O)Cn1cccc1C(=O)c1ccccc1 (stereo not given),0%,0%,-4%,-42*,3%,18%
O=C(Nc1ccc(Cl)cc1)c1ccc(CN2CCc3ccccc3C2)cc1,-9%,5%,-5%,-1,2%,?
O=C(CSc1nnc2scc(-c3ccccc3)n12)Nc1nsc(-c2ccccc2)n1,-25%,4%,-8%,-2,-12%,16µM*
CCN(CC)C(=O)c1[nH]cnc1C(=O)N[C@@H](CCCCNC(=O)OC(C)(C)C)C(=O)OC(C)(C)C,-7%,2%,2%,-31*,-2%,-26%
COCCn1nnnc1C(c1ccc(OC)c(OC)c1)N1CCN(c2nc3ccccc3s2)CC1 (stereo not given),10%,6%,-10%,4,0%,9.2µM*
COc1ccc(Nc2nc(C)nc3sc4c(c23)CCC4)cc1O,-13%,6.3µM*,10%,1,3%,-1%
CCN(CC)S(=O)(=O)c1cccc(-c2nnc(SCCCC(=O)c3ccc(F)cc3)o2)c1,-16%,1%,1%,0,25%,23µM*
CCC(=O)Nc1cccc(C2=NN(c3ccccc3)C(c3ccc(OC)cc3)C2)c1 (stereo not given),-9%,3%,7%,-1,22µM*,?
COc1ccc(CCC(=O)Nc2cccc(S(=O)(=O)N3CCCCCC3)c2)cc1,-10%,0%,1%,0,13%,21µM*
O=C(Nc1ccc(F)cc1)N1CCC(c2nc3c(nnn3Cc3cccc(Cl)c3)c(=O)[nH]2)CC1,?,4%,0%,0,-4%,21µM*
CC(=O)Nc1ccc(S(=O)(=O)N2CCN(S(=O)(=O)c3ccc4c(c3)OCCO4)CC2)cc1,-10%,.,.,.,.,?
O=C(Cn1ncc2c3ccccc3n(Cc3ccccc3)c2c1=O)NCCN1CCOCC1,2%,0%,3%,-34*,3%,-6%
Cc1ccc(NS(=O)(=O)c2cc3c(cc2C)NC(=O)CO3)cc1C,1%,.,.,.,.,-16%
Cc1cc2c(s1)c1cnn(Cc3ccc(C#N)cc3)c(=O)c1n2C,-3%,.,.,.,.,7%

# From PubChem BioAssay
